From PubChem BioAssay
Hits are enriched below; roughly 4.6% of the tested compounds scored in any of these assays.
DAX1 inh-1 = blocks DAX1 repression of SF-1 activated StAR promoter. HEK293T StAR-luciferase reporter, SF-1/DAX-1 repression relief. inhibition, % at 6.8 µM. hit rate 1.1% among 370,000;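 active means inhibition above the mean over all tested compounds plus 3 SD, cut at about 3.6% in these data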;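 further: 0% = DAX-1 cells with DMSO and 100% = cells lacking DAX-1 with DMSO; higher inhibition means more luminescence from relief of DAX-1 repression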
hcDAF-12 act = activates DAF-12 receptor from parasite H. contortus; HEK293 hcDAF-12 lit1-tk-luc reporter, luminescence; 0% DMSO, 100% Δ7-dafachronic acid; activation, % at 6.8 µM; hit rate 1.4% among 370,000; AID 652067;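 active means activation above the mean of all tested compounds plus 3 SD, cut at about 5.5% in these data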;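 further: 100% = response to 3 µM Δ7-dafachronic acid high control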
hgDAF-12 ag = activates the H. glycines DAF-12 receptor ligand-binding domain; HEK293 GAL4-hgDAF12 UAS-luciferase reporter, agonist luminescence; normalized to butyrate control; activation, % at 6.8 µM; hit rate 1.8% among 370,000;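 active means activation above a cutoff set at the mean of all screened compounds plus 3 SD, cut at about 10% in these data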;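 further: 0% = DMSO wells and 100% = sodium butyrate wells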
ssDAF12 agonist = activates DAF-12 receptor from parasite S. stercoralis; HEK293 ssDAF-12/GRIP1 lit1-tk-luc reporter, luminescence; % of 3 µM dafachronic acid response; activation, % at 6.8 µM; hit rate 1% among 370,000;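 active means activation above the mean over all tested compounds plus 3 SD, cut at about 0.9% in these data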;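 further: 0% = DMSO-only wells and 100% = 3 µM delta7-dafachronic acid wells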
Wee1 stabilizer = blocks degradation of human Wee1 kinase. hit rate 1.2% among 220,000. AID 1321. HeLa Luc-Wee1K328M stability, luciferase luminescence; 100% = proteasome inhibitor MG132 effect. P30291. reporter increase, % at 5 µM;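 active means activation above the mean of all tested compounds plus 3 SD, set per screening run, cut at about 8.8% in these data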;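 further: cells exposed to compound for 20 h before luminescence read; 0% = DMSO alone and 100% = MG132 at 30 µM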
DAX1 inh-2 = NR0B1 (DAX1) inhibition; P51843; HEK293 Gal4-DAX1 luciferase reporter, luminescence; inhibition, % at 6.75 µM; hit rate 0.99% among 340,000; AID 504766;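 active means inhibition above the mean over all tested compounds plus 3 SD, cut at about 4.2% in these data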;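 further: 0% = DAX1-transfected cells with DMSO and 100% = empty-vector control cells with DMSO; inhibition shows as a rise in luminescence from relieved DAX1 repression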
Target sequence (P51843 207-470 limits assumed): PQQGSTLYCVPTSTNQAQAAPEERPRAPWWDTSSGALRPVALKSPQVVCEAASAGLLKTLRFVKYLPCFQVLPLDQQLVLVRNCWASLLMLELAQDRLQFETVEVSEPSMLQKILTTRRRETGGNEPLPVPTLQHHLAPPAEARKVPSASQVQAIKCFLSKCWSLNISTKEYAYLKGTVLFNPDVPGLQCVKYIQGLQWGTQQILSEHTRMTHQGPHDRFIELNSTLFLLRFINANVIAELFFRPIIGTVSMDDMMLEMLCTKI
Starred values were filed as active, the others as inactive; x = no result shown.

SMILES	DAX1 inh-1	hcDAF-12 act	hgDAF-12 ag	ssDAF12 agonist	Wee1 stabilizer	DAX1 inh-2
CC(C)(C)c1ccc(/C=N/Nc2ccc(C(=O)O)cc2)cc1	-2	-5	-15	-2	-5	-4
Cc1cccc(NC(=S)N/N=C/c2c[nH]c3ccccc23)c1	0	0	14*	0	3	-1
COC(=O)c1[nH]c2ccc(C)cc2c1NC(=O)NC1CCCCC1	0	0	1	-2	3	1
Cc1ccc(S(=O)(=O)N2[C@H](CC(=O)OCc3ccccc3)OC[C@@H]2C(C)C)cc1	-1	-1	0	-1	x	x
Cc1ccc(-n2ncc3c(=O)n(CC(N)=O)cnc32)cc1C	0	3	3	-1	x	1
C#CCNC[C@@H]1CSCCS(=O)(=O)N1	1	-1	-1	0.9*	x	x
CCCN(C(=O)/C=C/c1ccc(S(=O)(=O)N(CC)CC)cc1)C1CCS(=O)(=O)C1 (centres undefined)	-2	-2	6	-1	x	-1
COc1ccccc1-c1cc(C(=O)NCCc2ccccc2)no1	0	3	9	-1	3	2
O=C1C=CC(c2c[nH]c3ccccc23)CC1 (centres undefined)	-1	2	-3	0	x	x
CN(Cc1ccccc1)C(=O)c1ccc(NC(=O)Cc2ccc(NC(=O)C3CCCN(C(=O)C4CCCC4)C3)cc2)cc1 (centres undefined)	-2	-1	0	-1	x	-1
Oc1ccc(/C=N/Nc2ccc(C(F)(F)F)cn2)c(O)c1	-2	-1	-4	-1	x	0
COC(=O)[C@@H]1N=C(c2ccc(OC)cc2)O[C@]12C(=O)N(Cc1cn(-c3ccccc3)nn1)c1cccc(Cl)c12	-1	-3	-2	-1	x	x
CCOc1ccc(C(=O)Cc2ccccc2)cc1	1	2	12*	1.1*	x	2
O=C1COc2ccc(OCc3ccc(F)cc3)cc21	1	5	12*	0	1	1
COc1cc(/C=C2/C(=N)N3N=C(CC(=O)N4CCOCC4)SC3=NC2=O)ccc1OC(C)c1ccccc1 (centres undefined)	1	-1	1	2.2*	x	0
Cc1cn([C@H]2C[C@H](O)[C@@H](/C=C/C(=O)NCCC(c3ccccc3)c3ccccc3)O2)c(=O)[nH]c1=O	1	0	2	-1	x	x
Cn1cnc(S(=O)(=O)NCc2cccs2)c1	0	0	1	1.6*	-1	3
O=C(NCCN1CCCCC1)Nc1ccc([N+](=O)[O-])cc1	-1	0	0	-1	x	8.7*
Oc1csc(Cc2nc(-c3ccc4ccccc4c3)cs2)n1	3	6.3*	6	1.1*	7	3
Cc1nn(-c2ccccc2)c(C)c1C=NNC(=O)CSc1nc2ccccc2n1C	0	-3	-2	-2	x	x
Cc1cccc(NC(=S)Nc2ccccn2)c1	1	5	7	1.0*	-2	5.3*
O=C(O)c1cccc(N2C(=O)c3ccc(C(=O)c4cccc([N+](=O)[O-])c4)cc3C2=O)c1	0	0	3	5.8*	1	0
C[C@H]1COc2cc(N3CCSCC3)ccc2S(=O)(=O)N1C	2	-1	-1	-1	x	x
CCN1C(=O)CC(N2CCN(c3ccc(C(=O)c4ccccc4)cc3)CC2)C1=O (centres undefined)	0	0	10	-1	6	0
Cc1noc(C)c1S(=O)(=O)N(C)C[C@H]1OCc2cnnn2CCCC(=O)N([C@H](C)CO)C[C@H]1C	0	-1	1	-1	x	1
SMILES	DAX1 inh-1	hcDAF-12 act	hgDAF-12 ag	ssDAF12 agonist	Wee1 stabilizer	DAX1 inh-2
CCCC1NC(=O)c2cc3ccccc3cc2-n2c1nc1cc(Cl)ccc1c2=O (centres undefined)	1	1	0	1.4*	x	1
O=C(O)c1ccc(-c2noc(-c3ccc(F)cc3)n2)cc1	2	5.7*	13*	0	x	0
O=C(CN1CCN(Cc2ccccc2)CC1)N1N=CCC1c1ccccc1 (centres undefined)	1	-1	2	0	2	4.8*
Cc1nc2c(-c3ccccc3)c[nH]n2c(=O)c1Cc1ccccc1	2	1	6	-1	6	5.7*
O=C(CCNc1ccc(Cc2ccncc2)cc1)c1ccc([N+](=O)[O-])cc1	-1	1	1	11*	0	0
Cc1ccc(O)c(C(=O)CC(=O)c2ccc(C(C)(C)C)cc2)c1	1	1	11*	-1	x	3
CCC(=O)c1ccc(OCC(=O)Nc2nc(C)cs2)cc1	2	1	12*	0	x	3
O=C(CCCC(=O)c1ccccc1)NCCc1ccccc1	0	-1	0	-1	x	-1
CCCNC(=O)C1(C)CCCN(Cc2ccccc2F)C1 (centres undefined)	-1	-1	-2	-1	x	x
O=C(CCn1cccn1)Nc1ccc2c(c1)OCO2	-1	5	2	-1	x	-1
CC(C)c1ccc(S(=O)(=O)N2CCN(C(=O)CN3C(=O)c4ccccc4C3=O)CC2)cc1	1	-1	3	-1	x	-2
Cc1ccc(C(=O)NC2CCCCN(Cc3cccc(Cl)c3)C2=O)c(C)c1 (centres undefined)	-1	-2	2	-1	x	x
Cc1csc(NC(=O)CSCC(=O)Nc2ccccc2)n1	0	0	-1	0	1	-1
N/C(=N\OC(=O)c1cc(Br)ccc1Cl)c1cccnc1	1	5	2	0	-1	3
O=S1(=O)CC=C(CSC(=S)NC2CCS(=O)(=O)C2)C1 (centres undefined)	0	-1	4	0	2	4.3*
Oc1csc(Cc2nc(-c3ccc(-c4ccccc4)cc3)cs2)n1	2	4	2	0	-1	0
Cn1c(-c2ccc(F)cc2)cc2onc(-c3c(F)cccc3Cl)c2c1=O	3	2	11*	1	x	1
CCc1ccc2oc(-c3ccc(OC)cc3)cc(=Nc3c(C)n(C)n(-c4ccccc4)c3=O)c2c1	6.5*	9.1*	17*	0	8	0
CC1CCN(c2ccc(NC(=O)c3cccnc3Cl)cc2)CC1	1	0	12*	-1	1	2
C[C@H]1CN([C@@H](C)CO)C(=O)c2cc(Br)cnc2O[C@H]1CN(C)Cc1ccccc1C(=O)O	1	1	1	-1	x	1
COc1ccc(/C=N/Nc2nc3ccccc3[nH]2)c(OC)c1OC	0	-3	-4	-3	1	7.5*
Cc1ccccc1S(=O)(=O)NC(=O)C1(C)CCN1C(=O)Cc1ccccc1Cl (centres undefined)	-1	-2	3	-1	x	x
CCSc1nnc(-c2ccc(OC)cc2)o1	1	1	12*	-1	2	1
COc1cc(OC)cc(C(=O)NC(=S)N2CCCCC2c2cccnc2)c1 (centres undefined)	1	0	-2	-1	x	4
COc1ccc2ccc(OC)c(/C=N/NC(=O)c3cc4ccccc4o3)c2c1	0	-2	1	-1	x	1
